In the supplement of paper PMC11417369:
± gives the standard deviation of the averaged measurements. Over roughly 25,000 sequences, “ln(normalized median fluorescence intensity)” has its median near 8.6; the highest 2% begin near 10. The sample as a whole holds a higher share of the highest values than the screen did.

What follows are sequences tested on PfAP2-EXP AP2 domain (GST-tagged) (assay: gcPBM binding intensity (ln(normalized median fluorescence intensity)); higher = stronger DNA binding).
In short: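 An Agilent 4 × 180k array carrying primer-extended double-stranded 36-bp intergenic genomic probes and negative controls received GST-tagged P. falciparum DNA-binding domains expressed in E. coli, about 25 μg on average, for 1 h. The binding buffer contained 1× PBS, 1% milk, 0.2 mg/ml BSA, 0.5% salmon testes DNA and 0.03% Triton X-100. Binding intensity is the top Masliner-normalised natural-log median intensity across replicate spots of either probe orientation, read after Alexa488 anti-GST antibody staining and a 488 nm scan.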
“CACAAATATACAAATACACACAAATATACAAATACA [CACACA_site2385]” was tested, and the “gcPBM binding intensity (ln)” value was 8.7 ± 0.41.
For “TGAACAATATATAATAGTACATATTTATTTTTTTCT [XGTACX_site4256]”, the “gcPBM binding intensity (ln)” value was 8.13 ± 0.2.
With “CAAAATTAATAAGTCACACACACATATATAATATAT [CACACA_site798]” the “gcPBM binding intensity (ln)” value was 8.73 ± 0.45.
For “ATAAAAAAAGGACACACACACATATATTTATTTATA [CACACA_site7438]”, the “gcPBM binding intensity (ln)” value was 8.66 ± 0.52.
For “TTTGAAATAAGCAAATGTACATTATTATTAAATATA [XGTACX_site6158]”, the “gcPBM binding intensity (ln)” value was 8.38 ± 0.32.
For “TATGTGAAATAAGGATGTACAATTTTGATTTCCCCA [XGTACX_site8389]”, the “gcPBM binding intensity (ln)” value was 8.86 ± 0.52.
“ATATTTGCCCAAGATAGTACATATATATATATATAT [XGTACX_site7756]” was tested, and the “gcPBM binding intensity (ln)” value was 10.2 ± 0.24.
In the case of “AATATATGGTTCCTTGATATTAAATTCAATTTAATG [CACACA_negctrl_site71]”, the “gcPBM binding intensity (ln)” value is reported as 8.41 ± 0.52.
For “TATAAAAATATATTTACACACTATATATATCGAAAG [CACACA_site1700]”, the “gcPBM binding intensity (ln)” value was 8.52 ± 0.38.
With “CACTTAACACAAGAGTGTACACATATATATATATAT [XGTACX_site686]” the “gcPBM binding intensity (ln)” value was 10.1 ± 0.53.
In the case of “TTTTTTTTTTTTTACACACCCAAATCACATACATAT [CACACA_site6089]”, the “gcPBM binding intensity (ln)” value is reported as 8.59 ± 0.44.
In the case of “AAAGGATACAGACACACACACACATATATATATATA [CACACA_site906]”, the “gcPBM binding intensity (ln)” value is reported as 10.1 ± 0.4.
With “TATACACATATTTTTACACACATATTTTTTCATATA [CACACA_site7244]” the “gcPBM binding intensity (ln)” value was 8.7 ± 0.38.
For “AAGTATTTTTTTACATGTACATATATATATATATAT [XGTACX_site5065]”, the “gcPBM binding intensity (ln)” value was 10.2 ± 0.26.
With “GTTATTTATAGACACACACACATGCATGCACATATA [CACACA_site6204]” the “gcPBM binding intensity (ln)” value was 10.2 ± 0.39.
In the case of “TACCATTATTTTAAGTGTACATACTAATTTATATAT [XGTACX_site6548]”, the “gcPBM binding intensity (ln)” value is reported as 8.61 ± 0.28.
With “ATATTATCATTTTTTTTAATGGAAAAAAAAAAAAAA [CACACA_negctrl_site1298]” the “gcPBM binding intensity (ln)” value was 8.2 ± 0.61.
With “TATTCCTAATTTAAAAGTACATATATATATATATAT [XGTACX_site3008]” the “gcPBM binding intensity (ln)” value was 10.2 ± 0.54.
In the case of “ATATATATATATATATGTACATACTATACAATAATT [XGTACX_site3546]”, the “gcPBM binding intensity (ln)” value is reported as 10.4 ± 0.29.
For “AAAAGGAAAAATATCACACATATATATATATATATA [CACACA_site5586]”, the “gcPBM binding intensity (ln)” value was 10.2 ± 0.34.
“ATAGCATATATTTTTTGTACATATGTTATATATATA [XGTACX_site2184]” was tested, and the “gcPBM binding intensity (ln)” value was 8.96 ± 0.071.
With “TATAAATATATATATACACACACATACACAAAAAAA [CACACA_site9191]” the “gcPBM binding intensity (ln)” value was 8.96 ± 0.54.
With “TACATAAAATATATCACACATATAATATATATATAT [CACACA_site5834]” the “gcPBM binding intensity (ln)” value was 9.54 ± 0.16.
With “GATAAAATGGATGGATGTACATTATTTCCATATAAT [XGTACX_site7781]” the “gcPBM binding intensity (ln)” value was 8.55 ± 0.5.
For “AATAACCACCAACACACACACATATATATATATATA [CACACA_site3540]”, the “gcPBM binding intensity (ln)” value was 10.2 ± 0.45.
For “TCATATTATAAAAAATGTACAAGGAAAAAATATATA [XGTACX_site337]”, the “gcPBM binding intensity (ln)” value was 9.06 ± 0.58.
With “ATAGGTAATAATAATACACACGGTGAAATATAGATG [CACACA_site9336]” the “gcPBM binding intensity (ln)” value was 8.88 ± 0.47.
With CTTTTCTATTTTTTCGTGCACTATAAATATTTTAAT the “gcPBM binding intensity (ln)” value was 9.6 ± 0.23.
“AATGATAAATAAAAAGCATGCAACAAATAAAAATAA [TGCATGCA_site453]” was tested, and the “gcPBM binding intensity (ln)” value was 9.84 ± 0.22.
For “AATGATACACATATATGTACATATATATATATATAT [XGTACX_site5391]”, the “gcPBM binding intensity (ln)” value was 10 ± 0.58.
With “CATTTTAAAGAAAATACACACAAAAATAGATATATA [CACACA_site6773]” the “gcPBM binding intensity (ln)” value was 8.66 ± 0.38.
For “TACATAAATTTTAATACATGCAAATAAAATATATAA [TGCATGCA_site131]”, the “gcPBM binding intensity (ln)” value was 8.88 ± 0.4.
With “TACATATATGATAAAAGTACATATAAATATACATAA [XGTACX_site3804]” the “gcPBM binding intensity (ln)” value was 8.45 ± 0.33.
With “TGGGTCTCTAACTGGTGTACTATTTACATATTATAC [XGTACX_site8593]” the “gcPBM binding intensity (ln)” value was 8.75 ± 0.37.
In the case of “GTGTTTTTTTTAGATTGTACATATATATATATATAT [XGTACX_site4562]”, the “gcPBM binding intensity (ln)” value is reported as 10.3 ± 0.33.
With “AAAAAAAAAAAAGAAACACACATATATATATATATA [CACACA_site140]” the “gcPBM binding intensity (ln)” value was 10.1 ± 0.6.
With “ATATATATATTAAATACACACATTTTTGATTAGGTT [CACACA_site3119]” the “gcPBM binding intensity (ln)” value was 9.405 ± 0.078.
With “AAATAATTTACTTAATGTACATATATATATATATAT [XGTACX_site8594]” the “gcPBM binding intensity (ln)” value was 10.59 ± 0.092.
For “AAAGAAAGTACCTTCACACATATAAGAATATAATAT [CACACA_site5214]”, the “gcPBM binding intensity (ln)” value was 8.6 ± 0.52.
“ATATATAGATAATCAAGTACATAACAAGATATAAGA [XGTACX_site2186]” was tested, and the “gcPBM binding intensity (ln)” value was 8.81 ± 0.47.
For “AAAAATAAAAAAATGACACACATATATATATATATA [CACACA_site2307]”, the “gcPBM binding intensity (ln)” value was 10 ± 0.53.
For “ATAAAATAAAATAAAAGTACATAAATATATATATAT [XGTACX_site6110]”, the “gcPBM binding intensity (ln)” value was 9.83 ± 0.28.
“CGTATGCAAGGAACCACACACACACCCATAAATGTA [CACACA_site749]” was tested, and the “gcPBM binding intensity (ln)” value was 8.51 ± 0.45.
“CACCCACACCAACACACACACATATATATATATATA [CACACA_site362]” was tested, and the “gcPBM binding intensity (ln)” value was 10.4 ± 0.2.
